{"source": "PubChem BioAssay AID651956", "about": "(Broad Institute, 2012)", "note": "Measured potencies and affinities stand elsewhere. Records with an inconclusive call do not appear. Calls of active or inactive are those of the source.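 The calls were made as follows: active = in every test run, a fitted half-maximal concentration for signal decrease at or below twice the highest tested concentration; inconclusive = runs disagree, flat 30 to 70% decrease, or poor fit; inactive = the rest.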", "data": [{"experiment": "miR-122 activators in hepatoma reporter cells, dose response, cell-based, Huh7 psiCHECK-miR122, Renilla luciferase, cherry-picked (AID 651956);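 also: Renilla luciferase from a miR-122 sensor reporter so lower signal means miR-122 activation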", "settings": "48 h; series mostly up to 35 µM", "values": [{"compound": "COc1ccc(C2SCC(=O)Nc3c2c(=O)[nH]n3C2CCCCCC2)cc1", "note": "(centres undefined)", "outcome": "inactive"}, {"compound": "O=C(c1ccco1)c1cn(Cc2ccccc2Cl)c2ccccc12", "outcome": "inactive"}, {"compound": "COc1ccc2c(c1)c(CCN)c(C)n2Cc1ccccc1", "outcome": "inactive"}, {"compound": "O=C1NC(=O)N(CCC2=CCCCC2)C(=O)/C1=C\\c1cccs1", "outcome": "inactive"}]}]}
